The source of these data is PubChem BioAssay (NCI).

SMILES strings stand for the structures. Compounds without any hit were thinned out: in the full panel of roughly 83,000, 20% have a hit.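 Activity criterion: percent growth below 10, measured after cells in 96-well plates were exposed to a single compound concentration for 48 hours.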 Unmarked numbers belong to inactive results. Calls of active or inactive are those of the source.

For the first assay, the system named is CCRF-CEM leukemia. Put plainly: NCI-60 one-dose screen, 48 h (100 = growth as untreated, 0 = no growth, -100 = all killed). Particulars: 10 µM unless noted.
Regarding `O=C(c1ccccc1)C1OC1c1ccc([N+](=O)[O-])cc1` (stereo unspecified), the growth is 35.1%.
Same read-out and setting: next, `Nc1cccc(Cl)c1N`: 71%; `CCN(CC)CCOc1ccc(Cl)c(C)c1`: 98.4%.
On the same count and under the same terms, next, `COC(=O)C(Sc1ccc(Cl)cc1)C1SC(=S)N(Cc2ccccc2)C1=O` (stereo unspecified): 20.5%; `CC(=O)Nc1scc[n+]1Cc1ccccc1`: 90.1%; `CCCCN(CCCC)C(=N)c1ccnc2ccccc12`: 8.24% (active).
As for `O=C(Oc1ccccc1[N+](=O)[O-])C1CCCN1C(=O)OCc1ccccc1` (stereo unspecified), the growth is 99.1%.
In the case of `CCN(CC)c1ccc(CNc2ccnc3ccccc23)cc1`, the growth was 53.3%.
On the same count and under the same terms, next, `CC1=C(C#N)C(=O)NC(C)C1` (stereo unspecified): 102%.
Still for that read-out and setting: next, `CC1CCC(C)N(C)C1` (stereo unspecified): 93.9%.
Still for that read-out and setting: the value for `COC(=O)c1cccc2c1N(C)c1c(cccc1C(=O)OC)CC2` was 89%; that for `COc1cc(-c2nn(-c3cccc(NC(=O)c4ccc(Cl)c(C(F)(F)F)c4)c3)cc2-c2ccncc2)ccc1Cl` was 12.4%.
Take `CN(C)c1cccc2c(S(=O)(=O)/N=C(\N)Nc3nc4ccccc4s3)cccc12`: the growth is 69.1%.
The same measure, in the same setting: next, `O=C(Nc1ccc(NCCN2CCOCC2)nc1)c1ccc([N+](=O)[O-])cc1`: 101%.
For the molecule `COP(=O)(OC)/C(=N\NS(=O)(=O)c1ccc(C)cc1)c1ccccc1`, the growth was 124%.
Same read-out and setting: the value for `CC(=O)Nc1ccc(/C=C/C(=O)c2ccccc2)cc1` was 31%; that for `COc1ccc(CCNC2=CC(=O)CCC2)cc1OC` was 102%; that for `CCCCCCCCCCCCNC(=O)[C@H]1CSC(c2cc3ccccc3s2)N1` (stereo partly specified) was -45.5% (active).
The same measure, in the same setting: the value for `Cc1ccc(Cc2c(C=O)nc(N)[nH]c2=O)c2ccccc12` was 80%; that for `COc1cc(/C=C/C(=O)c2cccc(-n3cc(-c4cc(OC)c(OC)c(OC)c4)[nH]c3=O)c2)cc(OC)c1OC` was -1.54% (active).
The same measure, in the same setting: next, `CCCCCCCCCCCCNC(=O)[C@H]1CSC(c2ccsc2)N1` (stereo partly specified): -43.2% (active); `O=c1[nH]c(NCc2ccccc2)nc2nc(Nc3ccc(NC(=S)Nc4ccccc4)cc3)nc(-c3ccc(O)cc3O)c12`: 86.4%.
With `CCC(C)/C(=C\C#N)NCCCN/C(=C/C#N)C(C)CC` (stereo unspecified), the growth is 97.4%.
Take `Oc1ccccc1/C=N/NC(=S)NC1CC2C=CC1C2` (stereo unspecified): the growth is 49.5%.
On to `COc1ccc(OC)c(C2OC(c3ccc4ccccc4c3O)=NN2C(C)=O)c1` (stereo unspecified), for which the growth is 69.2%.
For the molecule `CN1CCN(Cc2ccc(NC(=O)c3cncc(C#Cc4cnc(N)c5cnccc45)c3)cc2C(F)(F)F)CC1`, the growth was 13%.
Turning to `COC(OC)c1ccccc1`, the growth is 119%.
Still for that read-out and setting: the value for `CC(C)CSc1nc(NN)c(C#N)c(-c2ccc(F)cc2)n1` was 61.6%; that for `COc1cc2c(cc1OCCCN1CCN(CCCn3c4ccccc4c4ccccc43)CC1)N=C[C@@H]1CCCN1C2=O` was -11.4% (active).
On the same count and under the same terms, next, `CC1(C)C(=O)/C(=C\c2ccc(C(F)(F)F)cc2)C[C@]2(C)[C@H]3CC[C@@H]4[C@H]5[C@H](C(=O)/C=C/c6ccc(C(F)(F)F)cc6)CC[C@]5(CO)CC[C@@]4(C)[C@]3(C)CC[C@@H]12`: 90.5%; `Cc1ccc(-c2cc3nc(C(Cl)Cl)nc(-c4ccccc4C)n3n2)cc1`: 96.1%; `CCOC(=O)C1=C(C)NC(C)=C(C(=O)OCC)C1(C)C`: 94.4%.
For the molecule `O=c1[nH]c(Nc2ccc(S(=O)(=O)O)cc2)nc2nc(Nc3ccc(NC(=S)Nc4ccccc4)cc3)nc(-c3ccc(O)cc3O)c12`, the growth was 94.5%.

The next assay has as its system MOLT-4 leukemia. Described as above. Particulars: 10 µM unless noted.
Regarding `O=C(c1ccccc1)C1OC1c1ccc([N+](=O)[O-])cc1` (stereo unspecified), the growth was 76.2%.
Same read-out and setting: the value for `Nc1cccc(Cl)c1N` was 93.1%; that for `CCN(CC)CCOc1ccc(Cl)c(C)c1` was 99.8%; that for `COC(=O)C(Sc1ccc(Cl)cc1)C1SC(=S)N(Cc2ccccc2)C1=O` (stereo unspecified) was 62.1%.
Same read-out and setting: the value for `CC(=O)Nc1scc[n+]1Cc1ccccc1` was 94.1%; that for `CCCCN(CCCC)C(=N)c1ccnc2ccccc12` was 42.6%; that for `O=C(Oc1ccccc1[N+](=O)[O-])C1CCCN1C(=O)OCc1ccccc1` (stereo unspecified) was 83.5%.
Turning to `CCN(CC)c1ccc(CNc2ccnc3ccccc23)cc1`, the growth is 51.7%.
Same read-out and setting: next, `CC1=C(C#N)C(=O)NC(C)C1` (stereo unspecified): 116%; `CC1CCC(C)N(C)C1` (stereo unspecified): 92.5%.
For the molecule `COC(=O)c1cccc2c1N(C)c1c(cccc1C(=O)OC)CC2`, the growth was 97.4%.
Still for that read-out and setting: next, `COc1cc(-c2nn(-c3cccc(NC(=O)c4ccc(Cl)c(C(F)(F)F)c4)c3)cc2-c2ccncc2)ccc1Cl`: 20.3%.
In the case of `CN(C)c1cccc2c(S(=O)(=O)/N=C(\N)Nc3nc4ccccc4s3)cccc12`, the growth was 60.6%.
Still for that read-out and setting: next, `O=C(Nc1ccc(NCCN2CCOCC2)nc1)c1ccc([N+](=O)[O-])cc1`: 118%; `COP(=O)(OC)/C(=N\NS(=O)(=O)c1ccc(C)cc1)c1ccccc1`: 103%.
As for `CC(=O)Nc1ccc(/C=C/C(=O)c2ccccc2)cc1`, the growth is 75.5%.
Still for that read-out and setting: next, `COc1ccc(CCNC2=CC(=O)CCC2)cc1OC`: 76.2%; `CCCCCCCCCCCCNC(=O)[C@H]1CSC(c2cc3ccccc3s2)N1` (stereo partly specified): -63.3% (active); `Cc1ccc(Cc2c(C=O)nc(N)[nH]c2=O)c2ccccc12`: 86.8%.
With `COc1cc(/C=C/C(=O)c2cccc(-n3cc(-c4cc(OC)c(OC)c(OC)c4)[nH]c3=O)c2)cc(OC)c1OC`, the growth was -16% (active).
Consider `CCCCCCCCCCCCNC(=O)[C@H]1CSC(c2ccsc2)N1` (stereo partly specified), for which the growth is -67.5% (active).
Same read-out and setting: next, `O=c1[nH]c(NCc2ccccc2)nc2nc(Nc3ccc(NC(=S)Nc4ccccc4)cc3)nc(-c3ccc(O)cc3O)c12`: 77.4%; `CCC(C)/C(=C\C#N)NCCCN/C(=C/C#N)C(C)CC` (stereo unspecified): 99.4%; `Oc1ccccc1/C=N/NC(=S)NC1CC2C=CC1C2` (stereo unspecified): 56.6%.
Still for that read-out and setting: the value for `COc1ccc(OC)c(C2OC(c3ccc4ccccc4c3O)=NN2C(C)=O)c1` (stereo unspecified) was 61.8%; that for `CN1CCN(Cc2ccc(NC(=O)c3cncc(C#Cc4cnc(N)c5cnccc45)c3)cc2C(F)(F)F)CC1` was 16.8%.
The same measure, in the same setting: the value for `COC(OC)c1ccccc1` was 108%.
`CC(C)CSc1nc(NN)c(C#N)c(-c2ccc(F)cc2)n1`: the growth is 80.3%.
As for `COc1cc2c(cc1OCCCN1CCN(CCCn3c4ccccc4c4ccccc43)CC1)N=C[C@@H]1CCCN1C2=O`, the growth is -39.6% (active).
`CC1(C)C(=O)/C(=C\c2ccc(C(F)(F)F)cc2)C[C@]2(C)[C@H]3CC[C@@H]4[C@H]5[C@H](C(=O)/C=C/c6ccc(C(F)(F)F)cc6)CC[C@]5(CO)CC[C@@]4(C)[C@]3(C)CC[C@@H]12`: the growth is 82.5%.
For the molecule `Cc1ccc(-c2cc3nc(C(Cl)Cl)nc(-c4ccccc4C)n3n2)cc1`, the growth was 62.9%.
Still for that read-out and setting: the value for `CCOC(=O)C1=C(C)NC(C)=C(C(=O)OCC)C1(C)C` was 97%.
Same read-out and setting: the value for `O=c1[nH]c(Nc2ccc(S(=O)(=O)O)cc2)nc2nc(Nc3ccc(NC(=S)Nc4ccccc4)cc3)nc(-c3ccc(O)cc3O)c12` was 91.4%.
